These results are taken from PubChem BioAssay (EPA / NIEHS).

In general, AC50 refers to the concentration giving half of the maximal activity seen.

Activity calls are given as the source filed them. How the source made its calls: active means hit-call score of the fitted dose curve at least 0.9, where 1 is the maximum; inactive means score below 0.9.

Holding throughout (settings): mRNA level, 48 h; actives raise or lower the signal
Read-out in experiment [1]: Glutathione S-transferase M3 (GSTM3), GSTM3 (gene 2947)
The experiment is described as follows: LTEA_HepaRG_GSTM3: Life Technologies and Expression Analysis (LTEA) Assay for Glutathione S-transferase M3 (GSTM3) using HepaRG (AID 2283501). Summed up:
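HepaRG, plated 48 h, then serum-free induction medium; test chemical 48 h, duplicate; 100 uM top, half-log x8, 0.5% DMSO. Read-out: GSTM3 mRNA (TaqMan qRT-PCR, Fluidigm array). Bidirectional fit vs DMSO.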

Read-out in experiment [2]: Hypoxia-inducible factor 1-alpha (Homo sapiens) (UniProt Q16665)
The experiment is described as follows: LTEA_HepaRG_HIF1A: Life Technologies and Expression Analysis (LTEA) Assay for Hypoxia-inducible factor 1 (HIF1A) Trancription factor using HepaRG (AID 2283503).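 Further: HIF1A transcript by TaqMan qRT-PCR normalized to ACTB GAPDH and POLR2A.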 The essentials:
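Gain- or loss-of-signal HIF1A mRNA changes are fitted against a DMSO baseline. HepaRG cultures receive eight concentrations, highest 100 uM, for 48 h in serum-free induction medium with 0.5% DMSO.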

Read-out in the next experiment: HGF (gene 3082)
Kind of experiment: LTEA_HepaRG_HGF: Life Technologies and Expression Analysis (LTEA) Assay for Hepatocyte Growth Facto (HGF) using HepaRG (AID 2283505). The essentials:
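Read-out is HGF transcript level by qRT-PCR, normalized to three housekeeping genes, fitted bidirectionally against 0.5% DMSO vehicle. Human HepaRG cells received test chemicals for 48 h at up to 100 uM.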

Read-out in experiment [3]: Insulin Like Growth Factor 1 (IGF1), IGF1 (gene 3479)
The experiment is described as follows: LTEA_HepaRG_IGF1: Life Technologies and Expression Analysis (LTEA) Assay for Insulin Like Growth Factor 1 (IGF1) using HepaRG (AID 2283506). Summed up: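 qRT-PCR readout of IGF1 mRNA, normalized to three housekeeping genes, after 48 h chemical exposure of HepaRG cells. Concentrations: 8-point half-log series, top 100 uM, 0.5% DMSO vehicle. Gain or loss fitted against DMSO baseline.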

Read-out in experiment [4]: Insulin-like growth factor-binding protein 1 (IGFBP1), IGFBP1 (gene 3484)
Kind of experiment: LTEA_HepaRG_IGFBP1: Life Technologies and Expression Analysis (LTEA) Assay for Insulin-like growth factor-binding protein 1 (IGFBP1) using HepaRG (AID 2283508). The essentials: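 Thawed HepaRG cells are plated for 48 h, switched to serum-free induction medium, then dosed in duplicate for another 48 h (100 uM top, half-log steps). Lysates in RLT go to qRT-PCR, and gain or loss of signal is fitted relative to vehicle.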

Read-out in experiment [5]: Interleukin 6 (IL6), IL6 (gene 3569)
Kind of experiment: LTEA_HepaRG_IL6: Life Technologies and Expression Analysis (LTEA) Assay for Interleukin 6 (IL6) using HepaRG (AID 2283509). The essentials: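 qRT-PCR read-out of IL6 transcript, normalized to three housekeeping genes, after 48 h chemical exposure of HepaRG cells; 8-point half-log series, top 100 uM, 0.5% DMSO vehicle. Bidirectional curve fitting against DMSO baseline.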

Read-out in experiment [6]: Interleukin 6 Receptor (IL6R), IL6R (gene 3570)
The experiment is described as follows: LTEA_HepaRG_IL6R: Life Technologies and Expression Analysis (LTEA) Assay for Interleukin 6 Receptor (IL6R) using HepaRG (AID 2283510). Summed up:
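HepaRG, 48 h exposure, 8-pt half-log series, top 100 uM, 0.5% DMSO vehicle, duplicates. Read-out: TaqMan qRT-PCR of IL6R transcript, housekeeping-gene normalized. Gain or loss fitted relative to DMSO baseline.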

Read-out in experiment [7]: Keratin 19 (KRT19), KRT19 (gene 3880)
Kind of experiment: LTEA_HepaRG_KRT19: Life Technologies and Expression Analysis (LTEA) Assay for Keratin 19 (KRT19) using HepaRG (AID 2283512). Summed up: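 KRT19 transcript levels, measured by Fluidigm qRT-PCR against three housekeeping genes, are fitted for gain or loss of signal relative to DMSO. Human HepaRG cells receive test chemicals (top 100 uM, half-log steps, 0.5% DMSO) for 48 hours.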

Read-out in experiment [8]: JUN Transcription Factor, JUN (gene 3725)
Kind of experiment: LTEA_HepaRG_JUN: Life Technologies and Expression Analysis (LTEA) Assay for JUN Transcription Factor using HepaRG (AID 2283513). The essentials: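 HepaRG, 48 h exposure, 8-pt half-log series top 100 uM, 0.5% DMSO, duplicate. JUN mRNA by qRT-PCR (Fluidigm), housekeeping-normalized (ACTB/GAPDH/POLR2A); bidirectional curve fit vs DMSO baseline.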

Read-out in experiment [9]: Lipase C (LIPC), LIPC (gene 3990)
Kind of experiment: LTEA_HepaRG_LIPC: Life Technologies and Expression Analysis (LTEA) Assay for Lipase C (LIPC) using HepaRG (AID 2283514). Summed up: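 HepaRG, 48 h exposure, 8-pt half-log series from 100 uM in 0.5% DMSO, duplicates. Readout: LIPC mRNA by Fluidigm qRT-PCR, housekeeping-normalized (ACTB/GAPDH/POLR2A). Gain or loss fitted bidirectionally against DMSO baseline.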

Read-out in experiment [10]: Lipoprotein lipase (LPL), LPL (gene 4023)
The experiment is described as follows: LTEA_HepaRG_LPL: Life Technologies and Expression Analysis (LTEA) Assay for Lipoprotein lipase (LPL) using HepaRG (AID 2283515). The essentials: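 HepaRG, 48 h exposure, 8-pt half-log dilutions from 100 uM, 0.5% DMSO vehicle, duplicates; qRT-PCR (Fluidigm array) of LPL mRNA vs housekeeping genes; bidirectional curve fit relative to DMSO baseline.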

Read-out in experiment [11]: MicroRNA 122 (MIR122), gene 406906
Kind of experiment: LTEA_HepaRG_MIR122: Life Technologies and Expression Analysis (LTEA) Assay for MicroRNA 122 (MIR122) using HepaRG (AID 2283516). Further: the transcript read is the microRNA miR-122. Summed up:
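qRT-PCR read-out (TaqMan, Fluidigm array), normalized to three housekeeping genes; HepaRG cells dosed 48 h at 8 concentrations up to 100 uM in 0.5% DMSO, duplicate; gain or loss fitted against DMSO baseline.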

Read-out in experiment [12]: matrix metalloproteinase-10 (MMP10), MMP10 (gene 4319)
The experiment is described as follows: LTEA_HepaRG_MMP10: Life Technologies and Expression Analysis (LTEA) Assay for matrix metalloproteinase-10 (MMP10) using HepaRG (AID 2283517). Summed up: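 Transcript levels come from Fluidigm qRT-PCR normalized to three housekeeping genes, with curves fitted bidirectionally against 0.5% DMSO. Human HepaRG cells were dosed for 48 hours at concentrations up to 100 uM.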

Read-out in the next experiment: MYC, MYC (gene 4609)
The experiment is described as follows: LTEA_HepaRG_MYC: Life Technologies and Expression Analysis (LTEA) Assay for MYC using HepaRG (AID 2283518). Summed up:
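HepaRG, ~100,000 cells/well, collagen I; 48 h plating; serum-free induction medium; 48 h dosing, duplicate, 100 uM top, half-log, 0.5% DMSO; total RNA → qRT-PCR MYC; gain/loss fit vs DMSO.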

Read-out in experiment [13]: matrix metalloproteinase-3 (MMP3), MMP3 (gene 4314)
The experiment is described as follows: LTEA_HepaRG_MMP3: Life Technologies and Expression Analysis (LTEA) Assay for matrix metalloproteinase-3 (MMP3) using HepaRG (AID 2283519). Summed up: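 qRT-PCR read-out of MMP3 mRNA (normalised to three housekeeping genes) in HepaRG liver cells after 48 h chemical exposure; 8-point half-log series, top 100 uM, 0.5% DMSO vehicle. Bidirectional curve fitting against DMSO baseline.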

Read-out in experiment [14]: Nuclear factor NF-kappa-B p105 subunit (Homo sapiens) (UniProt P19838)
The experiment is described as follows: LTEA_HepaRG_NFKB1: Life Technologies and Expression Analysis (LTEA) Assay for Nuclear Factor Kappa B Subunit 1 (NFKB1) using HepaRG (AID 2283521).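 Further: differentiated human HepaRG liver cells in serum-free induction medium; TaqMan qRT-PCR transcript normalised to ACTB GAPDH and POLR2A housekeeping genes.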 Summed up: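 NFKB1 transcript was measured by TaqMan qRT-PCR on Fluidigm arrays, normalised to three housekeeping genes and fitted in both directions against 0.5% DMSO. HepaRG cells were dosed in duplicate for 48 h in serum-free induction medium, eight half-log steps from 100 uM.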

Read-out in experiment [15]: Protein phosphatase 2A (PPP2R4), PTPA (gene 5524)
Kind of experiment: LTEA_HepaRG_PPP2R4: Life Technologies and Expression Analysis (LTEA) Assay for Protein phosphatase 2A (PPP2R4) using HepaRG (AID 2283522). The essentials:
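HepaRG, 48 h exposure, 8-pt half-log series from 100 uM, 0.5% DMSO vehicle, duplicates. Readout: PPP2R4 mRNA, Fluidigm qRT-PCR, housekeeping-normalized. Bidirectional curve fit vs DMSO baseline.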

Read-out in experiment [16]: Phosphatase and tensin (PTEN), PTEN (gene 5728)
Kind of experiment: LTEA_HepaRG_PTEN: Life Technologies and Expression Analysis (LTEA) Assay for Phosphatase and tensin (PTEN) using HepaRG (AID 2283523). The essentials: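 HepaRG, 48 h exposure, 8-pt half-log series from 100 uM top, 0.5% DMSO vehicle, duplicates. Readout: Fluidigm qRT-PCR of PTEN transcript; housekeeping normalization (ACTB, GAPDH, POLR2A). Gain or loss fitted relative to DMSO baseline.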

Read-out in experiment [17]: solute carrier (SLC22A1), SLC22A1 (gene 6580)
The experiment is described as follows: LTEA_HepaRG_SLC22A1: Life Technologies and Expression Analysis (LTEA) Assay for solute carrier (SLC22A1) using HepaRG (AID 2283524). The essentials:
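qRT-PCR readout (TaqMan, Fluidigm arrays) of SLC22A1 transcript, normalized to three housekeeping genes; bidirectional curve fit relative to 0.5% DMSO vehicle. Differentiated human HepaRG cells, 48 h chemical exposure, top concentration 100 uM, half-log steps, eight points.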

Read-out in experiment [18]: Pyruvate Dehydrogenase Kinase 4 (PDK4), PDK4 (gene 5166)
Kind of experiment: LTEA_HepaRG_PDK4: Life Technologies and Expression Analysis (LTEA) Assay for Pyruvate Dehydrogenase Kinase 4 (PDK4) using HepaRG (AID 2283525). Summed up: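 HepaRG (human liver line), 48 h chemical exposure, 8-pt half-log CRC top 100 uM, 0.5% DMSO vehicle, duplicates. Readout: TaqMan qRT-PCR of PDK4 mRNA, housekeeping-normalized; gain/loss fit relative to DMSO baseline.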

Chain of Hypoxia-inducible factor 1-alpha (Homo sapiens) (Q16665 whole entry, looked up): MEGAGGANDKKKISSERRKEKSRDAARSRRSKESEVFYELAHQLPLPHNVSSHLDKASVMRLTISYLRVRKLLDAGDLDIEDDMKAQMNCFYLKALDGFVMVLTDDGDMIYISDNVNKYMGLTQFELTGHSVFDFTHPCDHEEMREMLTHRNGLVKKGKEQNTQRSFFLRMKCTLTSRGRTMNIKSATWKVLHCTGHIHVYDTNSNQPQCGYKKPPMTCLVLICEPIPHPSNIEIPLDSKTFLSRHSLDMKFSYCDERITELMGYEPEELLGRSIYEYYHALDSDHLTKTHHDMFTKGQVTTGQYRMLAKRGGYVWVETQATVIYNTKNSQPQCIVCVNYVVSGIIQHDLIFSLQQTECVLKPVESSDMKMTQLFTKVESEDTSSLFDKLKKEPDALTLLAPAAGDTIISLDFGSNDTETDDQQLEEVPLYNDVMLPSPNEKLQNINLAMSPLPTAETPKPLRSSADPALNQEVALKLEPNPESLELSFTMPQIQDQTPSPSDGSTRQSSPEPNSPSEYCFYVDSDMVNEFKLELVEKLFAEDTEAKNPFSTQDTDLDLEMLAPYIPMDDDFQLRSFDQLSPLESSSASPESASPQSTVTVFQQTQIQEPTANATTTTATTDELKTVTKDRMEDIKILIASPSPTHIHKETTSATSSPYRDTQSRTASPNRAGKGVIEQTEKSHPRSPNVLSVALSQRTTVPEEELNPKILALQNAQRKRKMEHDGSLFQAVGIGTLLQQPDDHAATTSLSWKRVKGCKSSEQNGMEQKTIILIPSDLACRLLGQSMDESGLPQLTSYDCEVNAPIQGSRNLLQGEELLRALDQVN
Chain of Nuclear factor NF-kappa-B p105 subunit (Homo sapiens) (P19838 whole entry, looked up): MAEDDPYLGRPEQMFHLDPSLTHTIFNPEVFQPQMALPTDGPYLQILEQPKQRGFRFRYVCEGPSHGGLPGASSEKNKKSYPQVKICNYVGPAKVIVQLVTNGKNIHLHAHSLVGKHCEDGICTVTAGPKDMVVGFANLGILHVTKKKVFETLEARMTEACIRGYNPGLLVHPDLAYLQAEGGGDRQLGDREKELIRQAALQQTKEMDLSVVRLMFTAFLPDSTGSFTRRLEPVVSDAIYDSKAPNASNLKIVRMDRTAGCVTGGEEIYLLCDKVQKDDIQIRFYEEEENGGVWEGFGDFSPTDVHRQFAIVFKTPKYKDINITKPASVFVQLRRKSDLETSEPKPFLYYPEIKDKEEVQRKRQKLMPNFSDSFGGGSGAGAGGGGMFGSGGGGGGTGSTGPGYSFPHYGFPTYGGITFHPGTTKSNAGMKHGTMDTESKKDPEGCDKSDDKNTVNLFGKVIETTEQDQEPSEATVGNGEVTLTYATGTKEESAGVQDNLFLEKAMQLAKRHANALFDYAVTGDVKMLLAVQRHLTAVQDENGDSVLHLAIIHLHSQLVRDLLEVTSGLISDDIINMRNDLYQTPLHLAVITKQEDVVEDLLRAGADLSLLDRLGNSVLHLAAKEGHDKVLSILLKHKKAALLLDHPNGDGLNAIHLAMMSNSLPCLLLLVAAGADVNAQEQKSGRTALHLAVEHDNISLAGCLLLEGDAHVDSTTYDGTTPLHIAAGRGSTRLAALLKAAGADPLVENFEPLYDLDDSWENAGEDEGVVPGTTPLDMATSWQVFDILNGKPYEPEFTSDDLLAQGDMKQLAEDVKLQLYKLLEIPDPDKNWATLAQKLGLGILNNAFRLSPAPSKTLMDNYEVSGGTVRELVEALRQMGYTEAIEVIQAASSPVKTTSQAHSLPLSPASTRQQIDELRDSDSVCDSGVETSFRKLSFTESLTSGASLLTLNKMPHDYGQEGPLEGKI

Take `CCCCCCCCCCCCc1cccc(S(=O)(=O)O)c1`: the molecule was classed as inactive (in experiment [1]; with HGF (gene 3082); in experiment [3]; in experiment [4]; in experiment [5]; in experiment [6]). Moreover, the outcome is “inactive” in experiment [8]; “inactive” in experiment [9]; “inactive” in [11]; “inactive” in experiment [12]; “inactive” with MYC, MYC (gene 4609); “inactive” in experiment [13]. In addition, the molecule was classed as inactive in experiment [14], in [15], in [16], in experiment [17] and in [18]. The values for the AC50 in experiment [2], in experiment [7] and in experiment [10] were 16.5 µM (active), 76.1 µM (active) and 8.93 µM (active), respectively.

In the case of `Cc1cc(C)cc(C)c1`, the outcome (in experiment [1]; in experiment [2]; with HGF (gene 3082); in [3]; in experiment [4]; in [5]) was inactive. In addition, the outcome in experiment [6], in [7], in experiment [8], in [9], in [10] and in experiment [11] was inactive. Also, the outcome in experiment [12] was “inactive”; with MYC, MYC (gene 4609), “inactive”; in experiment [13], “inactive”; in experiment [14], “inactive”; in [15] it was “inactive”; in experiment [16] it was “inactive”. The result in experiment [17] and in experiment [18] was inactive.

For `OCCN(CCO)CCO`, the outcome (in experiment [1]; in experiment [2]; with HGF (gene 3082); in experiment [3]; in [4]; in [5]) was inactive. Further, the result in [6], in experiment [7], in experiment [8], in experiment [9], in experiment [10] and in experiment [11] was inactive. Also, the outcome in [12] is “inactive”; with MYC, MYC (gene 4609) it was “inactive”; in experiment [13] it was “inactive”; in [14], “inactive”; in [15], “inactive”; in [16], “inactive”. Moreover, the call in experiment [17] and in experiment [18] was inactive.
